Screens as filed in PubChem BioAssay.
TGFb inhibitor – inhibitors of TGF-b signaling | HepG2 CAGA-GFP TGF-b/SMAD3 reporter, GFP fluorescence, 18 h; TGF-beta stimulated, 500 pg/mL final | Potency, µM (doses to about 46.1 µM), for the others: top-dose activity, negative = inhibition, most hits filed as inhibitors | 1.2% of 410,000 active; note: % is set by controls: 0 for no effect and ±100 for the full control effect; nearly all actives have a fitted effect of over 65% in size
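First, reporter cells (HEPG2 CAGA-GFP) rested 2 h at 37 degrees C. Next, compounds were pinned in and TGF-beta added to 500 pg/mL final. After 18 h, GFP was imaged per cell and summed per well.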
HepG2 tox – HepG2 cytotoxicity, counter-screen for TGF-b inhibitors. HepG2 CAGA-GFP viability, ATP luminescence, 18 h. Potency, µM (titrated, usually from 46.1 µM), inactives show at the top dose activity change, negative = cytotoxicity, most hits filed as cytotoxic. 0.76% of 410,000 active. AID 588856
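CellTiter-Glo luminescence gave cytotoxicity after 18 hours at 37 degrees C. The cells were HepG2 CAGA-GFP in 1% FBS DMEM, stimulated with 500 pg/mL TGF-beta after compound addition. %Activity was normalised to no-cell wells (complete cell-killing) and DMSO (no toxicity), and curves were fitted and classified.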
A549 tox-1 – kills or reduces viability of A549 cells in Nrf2 counter-screen; AID 504648; Potency, µM (titrated, usually from 46 µM), for the others: at the highest dose activity change, negative = cytotoxicity, usual class: inhibitors; A549 ARE-Fluc cells, CellTiter-Fluor viability, 18-24 h; 0.16% of 390,000 active; note: % is set by controls: 0 for no effect and ±100 for the full control effect
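A549 ARE-Fluc cells in 5% FBS OPTI-MEM, 5000 cells/well, rested 2 h then exposed to compounds in concentration-response for 18-24 h at 37 °C. Viability by CellTiter-Fluor fluorescence (Ex 405/Em 525) after 30 min; luciferase luminescence (BugLite, 15 min, RT) read afterwards.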
Nrf2 block – inhibitors of Nrf2 signaling; 2.1% of 360,000 active; Potency, µM (titrated, usually from 46 µM), for inactives: top-dose activity change, negative = inhibition, most hits filed as inhibitors; A549 ARE-Fluc reporter, luciferase luminescence, 18-24 h; note: % is set by controls: 0 for no effect and ±100 for the full control effect; nearly all actives have a fitted effect of over 60% in size
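In this cell-based qHTS, ARE-driven firefly luciferase in A549 cells reports Nrf2 activity; the luminescent signal after BugLite lysis is the measured value, with a prior CellTiter-Fluor read for cell health.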
Nrf2 activator – Nrf2 pathway activation. AID 624171. AREc32 ARE-luciferase reporter (MCF7-derived line), luminescence, 24 h. 0.31% of 410,000 active. Potency, µM (highest dose often 46.1 µM), without a hit: top-dose activation, hits mostly activators; note: % of control where 0% means no effect; nearly all actives have a fitted effect of over 65% in size
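Steps: seed AREc32_Fluc cells (1000/well, 5% FBS OPTI-MEM); incubate overnight at 37 deg C; add 23 nL compound; incubate 24 hr; add Steady-Glo; hold 30 min RT; read luminescence.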
FLuc enzyme inh – counter-screen for Nrf2 inhibitors: firefly luciferase enzyme inhibition; shares compounds with Nrf2 block; purified firefly luciferase, luminescence inhibition; Potency, µM (top dose mostly 57.5 µM), without a hit: top-dose activity change, negative = inhibition, hits mostly inhibitors; 4% of 1,400 active; AID 720522; note: % is set by controls: 0 for no effect and ±100 for the full control effect; nearly all actives have a fitted effect of over 65% in size
Target sequence (P08659 whole entry, looked up): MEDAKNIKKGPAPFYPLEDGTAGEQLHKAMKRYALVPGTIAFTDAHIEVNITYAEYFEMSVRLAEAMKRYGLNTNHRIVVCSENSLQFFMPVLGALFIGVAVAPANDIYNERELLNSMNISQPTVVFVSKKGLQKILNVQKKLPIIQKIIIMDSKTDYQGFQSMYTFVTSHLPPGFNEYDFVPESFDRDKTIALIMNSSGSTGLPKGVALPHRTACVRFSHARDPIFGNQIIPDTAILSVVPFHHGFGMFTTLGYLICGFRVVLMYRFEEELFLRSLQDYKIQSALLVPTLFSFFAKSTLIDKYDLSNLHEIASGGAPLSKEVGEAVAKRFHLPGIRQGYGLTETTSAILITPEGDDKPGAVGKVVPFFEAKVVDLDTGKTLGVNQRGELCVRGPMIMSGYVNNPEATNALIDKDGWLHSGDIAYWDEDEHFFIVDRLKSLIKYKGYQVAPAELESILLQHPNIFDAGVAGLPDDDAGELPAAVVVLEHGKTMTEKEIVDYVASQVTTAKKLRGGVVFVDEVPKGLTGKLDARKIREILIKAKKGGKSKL
A549 tox-2 – toxic to A549 ARE-Fluc cells in Nrf2 counterscreen. shares compounds with Nrf2 block. A549 ARE-Fluc cells, cytotoxicity counterscreen. Potency, µM (titrated, usually from 46.1 µM), for inactives: at the highest dose activity change, negative = cytotoxicity, most hits filed as inhibitors. 2% of 1,400 active;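 note: cells exposed to compounds for 18 to 24 hours; % is set by controls: 0 for no effect and ±100 for the full control effect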
ARE-Fluc inh – Nrf2 inhibition confirmed, A549 ARE-luciferase. A549 ARE-firefly luciferase reporter, luminescence. AID 720524. 74% of 1,400 active. Potency, µM (top dose mostly 46.1 µM), for the others: at the highest dose activity change, negative = inhibition, hits mostly inhibitors. shares compounds with Nrf2 block; note: % is set by controls: 0 for no effect and ±100 for the full control effect; nearly all actives have a fitted effect of over 65% in size
Numbers without * were called inactive; ? = inconclusive; / = no result shown. Most compounds without a hit are left out; they make up all but 3.6% or so of the library. Calls come from the whole dose curve; as a rule, active = well fitted curve in the direction sought with a large enough effect; inconclusive = small, poorly fitted or top-dose-only effect, or another doubt; inactive = no such curve, though single readings can be large; an effect the other way counts as inactive or inconclusive. Potency is the fitted concentration of half-maximal effect.

SMILES	TGFb inhibitor	HepG2 tox	A549 tox-1	Nrf2 block	Nrf2 activator	FLuc enzyme inh	A549 tox-2	ARE-Fluc inh
COc1cc(NC(=O)c2ccc(-c3nc(COc4ccccc4)c(C)o3)cc2)cc(OC)c1	?	-19%	0%	5.2µM*	1%	-12%	-7%	8.2µM*
Cc1nn(Cc2ccc(Cl)cc2)c(C)c1NC(=O)c1cc(-c2ccc3c(c2)OCO3)on1	?	-70%	?	4.1µM*	6%	-2%	-10%	9.2µM*
Cc1cnc2ccc3ccccc3c2c1C	-17%	-2%	/	/	/	?	-27%	6.5µM*
O=NNc1nc2ccccc2n1Cc1ccccc1	?	0%	?	6.5µM*	0%	-20%	-24%	6.5µM*
CC(=O)c1sc(NC(=O)C2(F)C(F)(F)C(F)(F)C(F)(F)C(F)(F)C2(F)F)nc1C	2.8µM*	-46%	?	5.8µM*	7%	?	?	6.5µM*
COC(=O)c1[nH]c2c(c1C)C(=O)CC(c1cc(OC)c(OC)c(OC)c1)C2 (centres undefined)	5%	3%	0%	9.2µM*	3%	4%	-6%	?
Cc1ccccc1OCC(=O)N/N=C/c1ccccn1	-26%	-15%	0%	-3%	3%	/	/	/
COc1ccccc1N1CCN(c2nc3ccccc3nc2C(C#N)C(=O)OC(C)C)CC1 (centres undefined)	-28%	9%	?	/	0%	/	/	/
Cc1ccc(S(=O)(=O)c2nc(S(C)(=O)=O)sc2N2CCCC2)cc1	16%	13%	-1%	-6%	0%	/	/	/
O=C(c1cc(S(=O)(=O)N2CCN(c3ccccc3)CC2)ccc1Cl)N1CCCC(C(F)(F)F)C1 (centres undefined)	-25%	-12%	-14%	4.6µM*	0%	2%	-1%	5.2µM*
O=C(CSc1n[nH]c(=O)n1Cc1ccco1)Nc1ccccc1	0%	-27%	-2%	7%	-1%	/	/	/
O=C(Nc1ccc(Cc2ccncc2)cc1)c1cccc([N+](=O)[O-])c1	?	-23%	2%	?	6%	/	/	/
O=Cc1ccc(N2CCCC2)c([N+](=O)[O-])c1	?	-3%	1%	?	0%	/	/	/
FC(F)(F)c1cnc(N2CCC(=NOCc3ccc(Cl)cc3)CC2)c(Cl)c1	4%	-21%	-25%	8.2µM*	-1%	1%	21%	7%
COc1ccccc1-c1noc(CCC(=O)N2CCN(c3cc(C)ccc3C)CC2)n1	?	4%	?	4.6µM*	4%	3%	0%	-25%
O=[N+]([O-])c1cc(Cl)cc2c1nc(NCCO)c1ccccc12	?	-30%	?	1.3µM*	8.9µM*	-1%	?	0.73µM*
O=C(Cn1cnc2ccccc21)Nc1cccc(S(=O)(=O)N2CCCC2)c1	-7%	-2%	-16%	5.8µM*	-1%	-1%	-1%	9.2µM*
O=C(Nc1nnc(-c2ccccc2Cl)o1)c1ccc(S(=O)(=O)N2CCCCCC2)cc1	?	-7%	-15%	?	-2%	-9%	?	21µM*
CCN(Cc1ccccc1)S(=O)(=O)c1cc(C(=O)NC2CCCCCC2)ccc1OC	-5%	-22%	?	?	0%	/	/	/
Cc1ccnc2c1ccc1cccnc12	-23%	-4%	?	?	18%	-17%	?	/
CCC1CCCCN1S(=O)(=O)c1ccc(C(=O)Nc2nnc(C3CC3)o2)cc1 (centres undefined)	-16%	-13%	-4%	?	-1%	/	/	/
Cc1cc(C)n(S(=O)(=O)/C=C/c2ccccc2)n1	7%	3%	?	9.2µM*	3.2µM*	2%	-15%	-8%
O=C(COc1ccc2c(-c3ccccc3)cc(=O)oc2c1)Nc1cccnc1	-20%	2%	1%	2.3µM*	0%	-17%	-6%	1.8µM*
CN(C)c1cc[n+](CC(=O)c2ccc(Br)cc2)cc1	-21%	-45%	?	?	0%	/	/	/
COc1cccc(O)c1CN1CCC(C(=O)Nc2ccc(Oc3cccnc3)cc2)CC1	4%	0%	-4%	3%	4%	/	/	/
SMILES	TGFb inhibitor	HepG2 tox	A549 tox-1	Nrf2 block	Nrf2 activator	FLuc enzyme inh	A549 tox-2	ARE-Fluc inh
COc1ccc(-n2ncc(C(=O)Nc3ccc4c(c3)OCCO4)c2C2CCN(C(=O)OC(C)(C)C)CC2)cc1	-35%	-10%	-13%	?	0%	/	/	/
CCCN(CCC)S(=O)(=O)c1ccc2c(c1)CCCN2C(C)=O	-14%	-9%	8%	-8%	0%	/	/	/
CCCn1nc(C(=O)Nc2ccc(S(=O)(=O)Nc3nccs3)cc2)c2ccccc2c1=O	-15%	-12%	-12%	?	0%	/	/	/
COc1ccc(C)cc1NS(=O)(=O)c1ccc(NC(=O)CN(c2cc([N+](=O)[O-])ccc2C)S(C)(=O)=O)cc1	?	6%	-15%	?	5%	/	/	/
Cc1cccnc1NCc1ccc(O)c2ncccc12	?	-40%	5%	?	4%	/	/	/
O=C(c1cc2nc(-c3ccc(F)cc3)cc(C(F)(F)F)n2n1)N1CCCCC1c1cccnc1 (centres undefined)	?	-14%	?	4.6µM*	5%	-26%	-26%	6.5µM*
CC(=O)c1nn(-c2cccc(Cl)c2)cc1C(=O)c1ccco1	-4%	11%	-1%	/	12%	/	/	/
Cc1cc(N2C(=O)C3CC=CC(C)C3C2=O)no1 (centres undefined)	-4%	-24%	-12%	-17%	0%	/	/	/
CC1CCCC=CC2CC(OC(=O)CN(C)C)CC2C(O)C=CC(=O)O1 (centres undefined)	?	-34%	?	0.21µM*	-1%	1%	?	0.41µM*
COc1ccc(CCNc2ncnc3c2oc2ccccc23)cc1OC	?	-41%	-8%	5.2µM*	3%	-19%	-13%	4.1µM*
C(=C\c1ccnc2ccccc12)/c1cc2c3c(c1)CCCN3CCC2	-30%	-43%	/	/	/	-25%	-16%	7.3µM*
COc1ccc(CNC(=O)c2cccc(S(=O)(=O)N3CCCCC3)c2)cc1OC	?	-39%	-19%	5.2µM*	0%	3%	0%	5.8µM*
